Source: PubChem BioAssay
GRP78 ERSR act = inducers of ER stress response in human glioma cells; Potency, µM, for inactives: at the highest dose activation, usual class: activators; 0.02% of 420,000 active; U87-MG GRP78 promoter luciferase reporter, 16 h; note: series mostly up to about 76 µM; % of control where 0% means no effect; nearly all actives have a fitted effect of over 35% in size
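Stably transfected U87-MG glioma cells carrying a GRP78-based luciferase sensor; 16 h compound incubation. Luminescence end-point read 10 min after Bright-Glo addition at room temperature.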
Apoferritin bind = candidate novel general anesthetic via apoferritin binding. 0.074% of 350,000 active. Potency, µM (highest dose often 77.5 µM), for the others: at the top dose activity change, negative = displacement, actives largely listed as inhibitors. apoferritin/1-aminoanthracene competitive binding, fluorescence; note: % is set by controls: 0 for no effect and ±100 for the full control effect; nearly all actives have a fitted effect of over 20% in size
Target sequence (P02791 2-175 limits assumed): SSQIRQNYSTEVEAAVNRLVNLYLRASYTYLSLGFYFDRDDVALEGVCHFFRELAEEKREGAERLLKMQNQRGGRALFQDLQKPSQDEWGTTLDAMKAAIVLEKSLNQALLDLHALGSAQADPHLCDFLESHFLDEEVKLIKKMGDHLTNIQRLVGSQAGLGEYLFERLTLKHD
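In PBS, apoferritin at 10 uM is loaded with 1-AMA from a 50% saturated solution. After 10 min of compound exposure at ambient temperature, reduced 535 nm fluorescence indicates probe displacement.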
BCR signal inh = chronic active BCR signaling inhibition; AID 493014; Potency, µM (highest dose often 46.1 µM), inactives show at the top dose activity change, negative = inhibition, hits mostly inhibitors; 0.05% of 340,000 active; ABC-DLBCL IkBa-CBG/CBR reporter, luminescence ratio, 4 h; active = well fitted inhibition curve with a large enough effect in the signal ratio, with a control signal flat, not every such curve was filed as active; inconclusive = small, poorly fitted or top-dose-only effect, or effect the other way, or a change in a side signal; the % refers to the signal ratio;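 note: plate controls were basal doxycycline-induced cells for no effect and cells given 10 µM MG132 for full effect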
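Compounds up to 46 uM were incubated four hours with TMD8 cells whose green CBG68 luciferase is fused to IkappaBalpha; red CBR luminescence normalised the signal, and concentration-effect curves were fitted to fusion, red and ratio data.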
ALOX12 inh = inhibitors of human 12S-lipoxygenase ALOX12 | Potency, µM (top dose mostly 108 µM), for inactives: top-dose activity change, negative = inhibition, most hits filed as inhibitors | purified 12hLO, xylenol orange hydroperoxide absorbance | 1.1% of 580,000 active | P18054; note: % is set by controls: 0 for no effect and ±100 for the full control effect
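Purified human 12hLO (150 nM final) in 25 mM Hepes, 0.01% Triton X-100, pH 7.0 was preincubated 15 min at room temperature with compound. Then 40 uM arachidonic acid was added, 30 min. Hydroperoxide was read by Fe-XO absorbance ratio 573/405 nm.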
An asterisk follows results filed as active; ? = inconclusive; . = no result given; [ ] = another dose, or the depositor's remark. Only some compounds are listed: those with a hit (about 1.1% of all), similar ones and a draw of the others. Unless noted, calls come from the whole dose curve; as a rule, active = well fitted curve in the direction sought with a large enough effect; inconclusive = small, poorly fitted or top-dose-only effect, or another doubt; inactive = no such curve, though single readings can be large; an effect the other way counts as inactive or inconclusive. Potency is the fitted concentration of half-maximal effect.

SMILES	GRP78 ERSR act	Apoferritin bind	BCR signal inh	ALOX12 inh
Cc1ccc(Nc2nc(-c3c(C)nc4sccn34)cs2)cc1	.	.	.	7.1µM*
O=C(O)COc1ccccc1C=NNc1ccc([N+](=O)[O-])cc1S(=O)(=O)Nc1ccc(Cl)cc1	-4%	.	?	35µM*
Cc1ccc(/C=C2\SC(=S)N(CC3CCCO3)C2=O)o1 (configuration not stated)	3%	-16%	?	6.3µM*
COC(=O)C1=C(C)N(Cc2ccc(Br)cc2)C(=S)NC1c1ccc(OC)cc1 (configuration not stated)	.	.	.	45µM*
Clc1cccc(-c2csc(NC3CC3)n2)c1	.	.	.	-26%
FC(F)(F)c1cc(Cl)c2nc(-c3ccco3)c(Cc3ccccc3C(F)(F)F)n2c1	.	.	.	10µM*
COc1ccc(-c2noc(-c3cccn3CC(=O)Nc3cccc(Cl)c3C)n2)cc1F	.	.	.	4%
COc1ccccc1-c1noc2nc(Nc3cccc(Cl)c3)ccc12	.	.	.	28µM*
CCCSc1nnc(-c2nn(Cc3ccccc3)c(=O)c3ccccc23)o1	.	.	.	4%
NC(=S)Nc1ncc(C(F)(F)F)cc1Cl	-2%	-13%	-1%	40µM*
CCC(=O)Nc1ccc(C(=O)OCc2ccc(Cl)c(Cl)c2)cc1	-2%	-21%	0%	-2%
CCCCC(C(=O)N/N=C/c1ccccn1)C(=O)N/N=C/c1ccccn1	-3%	5%	9%	-19%
Cn1cc(CN2C[C@@H](F)[C@@H](OCc3nc4ccc(F)cc4[nH]3)C2)cn1	.	.	.	22%[176 µM]
CC1C=CCC2C(=O)N(c3cccc(C(=O)NCCc4ccccc4)c3)C(=O)C12 (configuration not stated)	-2%	-18%	5%	?
CCCc1cc(=O)n2[nH]c(-c3ccc(C)cc3)nc2n1	-3%	-3%	.	-15%
Cc1ccc(C(=O)NC(C)c2ccc(C(F)(F)F)cc2)cn1 (configuration not stated)	.	.	.	32%
Cn1c(-c2sccc2OCc2ccc(Cl)cc2Cl)n[nH]c1=S	1%	-8%	?	28µM*
Nc1nc2c(s1)C(c1ccc(F)cc1F)CC(=O)N2 (configuration not stated)	.	.	.	13µM*
CCn1cc(C(=O)N2CC(=O)N(CCc3ccccc3)CC(OCc3cccc(OC)c3)C2)cn1 (configuration not stated)	.	.	.	-1%
FC(F)(F)c1ccccc1-c1cncnc1NCc1ccccc1	-3%	.	.	?
CC(C)CCOC(=O)/C(=C/c1ccco1)NC(=O)/C=C/c1ccccc1	-2%	?	0%	40µM*
S=C(NCCC(c1ccccc1)c1ccccc1)Nc1ccccc1Cl	9%	42%	?	?
CCOC(=O)CSc1n[nH]c(=S)s1	-10%	32%	-1%	?
CO[C@@H]1CO[C@H]2[C@@H]1OC[C@@H]2NC(=S)Nc1ccc(Cl)cc1	.	.	.	79µM*
O=C(CSc1ccc2nnc(-c3cccnc3)n2n1)NCC1CCCO1 (configuration not stated)	-3%	-4%	-3%	25%
SMILES	GRP78 ERSR act	Apoferritin bind	BCR signal inh	ALOX12 inh
O=C1NC[C@H](Cc2ccccc2)N(C[C@H]2CCCN2C[C@H](Cc2ccccc2)N2C[C@H](Cc3ccc(O)cc3)N(CC3CCCCCC3)C(=O)C2=O)C1=O	11%	.	.	?
CCOc1ccc(CCN2C(=S)N([C@@H](CC(C)C)CN3CCCC3CN3C(=S)NC[C@@H]3CC(C)C)C[C@@H]2Cc2ccccc2)cc1 (some centres not stated)	-2%	.	.	14µM*
CC1CCN(Cc2ccc(CNc3ccc(C#N)cn3)cc2)CC1	.	.	.	-11%
CCN1CCN(C(C(=O)O)c2c[nH]c3cc(NC(=O)CCC(=O)O)ccc23)CC1 (configuration not stated)	.	.	.	-11%
Cc1cccc(NC(=S)N/N=C2\CC(C)(C)Oc3ccc(O)cc32)c1	-1%	76%	3%	?
Cc1ccccc1C(=O)N1CCN(c2ccc(NC(=S)NC(=O)c3cccs3)cc2)CC1	-4%	-20%	?	35µM*
Cc1cc(N2C(=O)C(O)=C(C(=O)c3ccc(C)o3)C2c2cccc(Cl)c2)no1 (configuration not stated)	3%	.	.	45µM*
O=C(CCCC(=O)NN=C1CCCC1)NN=C1CCCC1	.	.	.	-14%
CCN(CC)CC(=O)c1c(C)n(C)c2ccc(OC)cc12	-5%	.	.	7.9µM*
O=C(O)CCCC(=O)N1CCN(C(=O)c2ccco2)CC1	.	.	.	12%
N#CCCN(C(=O)COC(=O)c1nn(-c2ccccc2)c(=O)c2ccccc12)c1ccccc1	.	.	.	-2%
COc1ccc(N(C(=O)c2ccccc2)S(=O)(=O)c2cccs2)cc1	32µM*	-12%	-12%	11%
C=C1C2(C(=O)Nc3nccs3)CCC(C2)C1(C)C (configuration not stated)	-4%	7.9µM*	2%	0%
N=C(N)COc1ccc(Cl)c(Cl)c1	.	.	.	0%
CCCOc1ccc(CSCCNC(=S)Nc2ccccc2)cc1	-2%	2%	2%	?
O=C(CN1CCC(c2nc3ccccc3s2)CC1)N1CCCCC1	-1%	-6%	2%	2%
COCCNC(=O)CS(=O)(=O)Cc1nc(-c2cccc(OC)c2)oc1C	.	.	.	-2%
COc1cc(/C=N/Nc2cccc(C)c2)cc(Br)c1O	-8%	-21%	-4%	2.8µM*
COc1cc(Nc2c3c(nc4ccccc24)CCC3)cc(OC)c1OC	-4%	-11%	20µM*	22%
CC(O)/C=C/c1cccc[n+]1C (configuration not stated)	-8%	-7%	5%	18µM*
O=Cc1cc(Cl)ccc1OCCN1CCC(Cc2ccccc2)CC1	-4%	?	-4%	2.2µM*
COc1ccc(Nc2nc(-c3ccc(F)cc3F)cs2)cc1	.	.	.	16µM*
CCCC(=O)N1c2ccccc2C(=C2SC(C(=O)OC)=C(C(=O)OC)S2)C(=S)C1(C)C	-1%	-8%	-2%	22µM*
CC(O)(c1cccc(F)c1)c1nc(-c2ccccc2)cs1 (configuration not stated)	-1%	.	.	10µM*
COC(=O)c1sc(C(=O)OC)c(C(=O)OC)c1C(=O)OC	-5%	1%	0%	-9%
Cc1cc(C)c2c(=O)cc(C(=O)Nc3cccnc3)oc2c1	.	.	.	12%
O=[N+]([O-])c1cccc(OCCN2CCC(Cc3ccccc3)CC2)c1	-3%	-19%	?	0.63µM*
COc1ccc(C(=O)NC(=S)NCc2ccccc2)cc1OC	-5%	-18%	-5%	16µM*
Cc1ccc(NC(=O)C2CCN(c3ncnc4c3sc3ncccc34)CC2)cc1F	.	.	.	-71%
